# From the supplement of paper PMC11732987, “Enantioselective OTUD7B fragment discovery through chemoproteomics screening and high-throughput optimisation” (Communications Chemistry, 2025)
# A number with no mark means an inactive call.
# Assays:
# Test in all cases: log2 ratio of Biotin-Ahx-Ub-VS probe labelling (fragment/DMSO); higher = less target engagement (more negative = stronger competition), active = hit call of the paper (q ≤ 0.05, log2 ratio ≤ -1)
# Conditions in all cases: compound concentration: 200 uM; treatment time: 3 h
# [1] = target: T1, OTUD6B (UniProt Q8N6M0)
# T1 sequence (whole entry): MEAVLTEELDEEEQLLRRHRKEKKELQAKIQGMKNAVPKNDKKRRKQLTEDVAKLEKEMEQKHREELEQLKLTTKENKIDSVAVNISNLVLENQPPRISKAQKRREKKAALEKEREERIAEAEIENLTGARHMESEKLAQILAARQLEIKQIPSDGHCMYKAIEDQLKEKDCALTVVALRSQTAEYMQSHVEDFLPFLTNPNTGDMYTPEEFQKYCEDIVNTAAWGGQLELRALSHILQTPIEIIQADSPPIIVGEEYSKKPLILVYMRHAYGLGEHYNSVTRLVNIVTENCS
# Outline: (§1)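 Each value is an average log2 ratio of fragment to vehicle, tested by unpaired t-test. The underlying Spectronaut label-free quantities were global-median-normalised, and only proteins with ≥2 unique peptides were included. Triplicate HEK293T lysate samples (495 µg) were exposed to fragment at 200 µM or vehicle for 3 h, then to Biotin-Ahx-Ub-VS at 0.5 µM final for 1 h, before NeutrAvidin enrichment of labelled DUBs, LysC and trypsin digestion, and diaPASEF LC-MS/MS.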
# [2] = target: T2, OTUD7B (UniProt Q6GQQ9)
# T2 sequence (whole entry): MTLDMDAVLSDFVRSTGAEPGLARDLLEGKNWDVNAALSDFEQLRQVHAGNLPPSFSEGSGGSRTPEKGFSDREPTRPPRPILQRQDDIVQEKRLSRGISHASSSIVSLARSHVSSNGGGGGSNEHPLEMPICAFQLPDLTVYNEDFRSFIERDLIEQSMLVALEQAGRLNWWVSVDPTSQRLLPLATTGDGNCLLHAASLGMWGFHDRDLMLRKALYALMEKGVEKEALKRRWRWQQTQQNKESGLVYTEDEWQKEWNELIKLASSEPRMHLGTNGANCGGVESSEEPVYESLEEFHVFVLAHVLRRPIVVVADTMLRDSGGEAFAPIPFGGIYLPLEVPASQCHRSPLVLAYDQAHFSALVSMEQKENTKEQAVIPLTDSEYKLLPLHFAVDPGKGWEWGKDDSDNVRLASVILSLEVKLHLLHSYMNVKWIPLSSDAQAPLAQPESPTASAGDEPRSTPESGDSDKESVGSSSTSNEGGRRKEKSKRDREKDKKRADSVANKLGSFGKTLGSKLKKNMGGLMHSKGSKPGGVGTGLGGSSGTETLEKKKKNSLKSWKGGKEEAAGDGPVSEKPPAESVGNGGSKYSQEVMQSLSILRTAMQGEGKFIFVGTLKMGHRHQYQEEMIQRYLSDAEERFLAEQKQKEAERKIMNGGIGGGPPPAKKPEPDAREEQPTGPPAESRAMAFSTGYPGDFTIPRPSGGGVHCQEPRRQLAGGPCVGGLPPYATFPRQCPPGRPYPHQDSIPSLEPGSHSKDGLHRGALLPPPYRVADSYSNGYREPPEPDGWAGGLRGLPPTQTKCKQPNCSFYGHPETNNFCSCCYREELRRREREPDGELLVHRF
# Outline: as §1
# [3] = target: PRPF8 (UniProt Q6P2Q9)
# Outline: as §1
# [4] = target: T3, PSMD7 (UniProt P51665)
# T3 sequence (whole entry): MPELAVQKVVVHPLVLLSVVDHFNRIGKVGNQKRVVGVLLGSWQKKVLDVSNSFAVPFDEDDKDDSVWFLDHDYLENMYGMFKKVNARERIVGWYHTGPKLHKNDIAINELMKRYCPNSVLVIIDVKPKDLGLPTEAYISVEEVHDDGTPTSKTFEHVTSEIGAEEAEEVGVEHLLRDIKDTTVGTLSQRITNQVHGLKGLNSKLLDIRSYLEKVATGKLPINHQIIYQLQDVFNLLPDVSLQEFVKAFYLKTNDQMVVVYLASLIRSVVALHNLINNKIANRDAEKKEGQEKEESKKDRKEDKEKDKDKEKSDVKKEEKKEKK
# Outline: as §1
# [5] = target: UCHL1 (UniProt P09936)
# UCHL1, sequence (P09936 whole entry, looked up): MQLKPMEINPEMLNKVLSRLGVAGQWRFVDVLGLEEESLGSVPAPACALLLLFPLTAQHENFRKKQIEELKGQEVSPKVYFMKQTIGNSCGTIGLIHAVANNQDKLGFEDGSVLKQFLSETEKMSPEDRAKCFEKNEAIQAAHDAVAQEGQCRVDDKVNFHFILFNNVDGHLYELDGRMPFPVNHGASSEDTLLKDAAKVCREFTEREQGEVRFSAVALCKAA
# Outline: as §1
# [6] = target: T4, UCHL3 (UniProt P15374)
# T4 sequence (whole entry): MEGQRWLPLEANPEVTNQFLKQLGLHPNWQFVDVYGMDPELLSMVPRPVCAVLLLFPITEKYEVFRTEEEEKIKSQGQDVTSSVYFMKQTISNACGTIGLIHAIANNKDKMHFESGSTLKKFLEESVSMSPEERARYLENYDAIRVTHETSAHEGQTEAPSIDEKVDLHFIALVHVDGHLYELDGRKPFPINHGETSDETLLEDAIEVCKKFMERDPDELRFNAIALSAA
# Outline: as §1
# [7] = target: T5, UCHL5 (UniProt Q9Y5K5)
# T5 sequence (whole entry): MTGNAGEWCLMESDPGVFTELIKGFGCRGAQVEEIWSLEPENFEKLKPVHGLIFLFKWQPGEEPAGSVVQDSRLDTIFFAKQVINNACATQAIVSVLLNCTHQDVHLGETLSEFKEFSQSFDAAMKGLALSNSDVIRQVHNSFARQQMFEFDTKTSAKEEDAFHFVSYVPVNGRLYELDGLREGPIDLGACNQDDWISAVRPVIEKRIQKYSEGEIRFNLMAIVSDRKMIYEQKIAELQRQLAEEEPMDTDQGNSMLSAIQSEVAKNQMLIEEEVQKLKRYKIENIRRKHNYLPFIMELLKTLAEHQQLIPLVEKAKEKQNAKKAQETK
# Outline: as §1
# [8] = target: USP10 (UniProt Q14694)
# USP10, sequence (Q14694 whole entry): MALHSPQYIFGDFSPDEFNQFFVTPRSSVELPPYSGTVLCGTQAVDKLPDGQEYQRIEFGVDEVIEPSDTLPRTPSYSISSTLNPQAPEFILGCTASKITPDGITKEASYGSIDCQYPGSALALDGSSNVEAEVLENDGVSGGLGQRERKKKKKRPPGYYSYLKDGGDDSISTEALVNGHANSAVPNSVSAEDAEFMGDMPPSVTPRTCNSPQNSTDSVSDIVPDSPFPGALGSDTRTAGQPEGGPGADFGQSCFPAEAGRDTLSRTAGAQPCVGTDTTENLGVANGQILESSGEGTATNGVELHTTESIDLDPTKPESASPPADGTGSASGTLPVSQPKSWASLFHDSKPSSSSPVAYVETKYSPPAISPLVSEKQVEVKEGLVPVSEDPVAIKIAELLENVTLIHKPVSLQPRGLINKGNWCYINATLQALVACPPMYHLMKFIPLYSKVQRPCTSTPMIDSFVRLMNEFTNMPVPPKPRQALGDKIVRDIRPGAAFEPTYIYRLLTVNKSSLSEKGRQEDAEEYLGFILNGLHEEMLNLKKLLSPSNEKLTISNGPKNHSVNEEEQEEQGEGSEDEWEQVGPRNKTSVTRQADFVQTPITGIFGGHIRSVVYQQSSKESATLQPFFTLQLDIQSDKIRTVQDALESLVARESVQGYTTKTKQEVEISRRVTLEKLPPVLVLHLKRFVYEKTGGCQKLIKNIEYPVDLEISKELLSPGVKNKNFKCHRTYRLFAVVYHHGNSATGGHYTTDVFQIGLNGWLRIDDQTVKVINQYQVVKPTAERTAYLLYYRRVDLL
# Outline: as §1
# [9] = target: T6, USP15 (UniProt Q9Y4E8)
# T6 sequence (whole entry): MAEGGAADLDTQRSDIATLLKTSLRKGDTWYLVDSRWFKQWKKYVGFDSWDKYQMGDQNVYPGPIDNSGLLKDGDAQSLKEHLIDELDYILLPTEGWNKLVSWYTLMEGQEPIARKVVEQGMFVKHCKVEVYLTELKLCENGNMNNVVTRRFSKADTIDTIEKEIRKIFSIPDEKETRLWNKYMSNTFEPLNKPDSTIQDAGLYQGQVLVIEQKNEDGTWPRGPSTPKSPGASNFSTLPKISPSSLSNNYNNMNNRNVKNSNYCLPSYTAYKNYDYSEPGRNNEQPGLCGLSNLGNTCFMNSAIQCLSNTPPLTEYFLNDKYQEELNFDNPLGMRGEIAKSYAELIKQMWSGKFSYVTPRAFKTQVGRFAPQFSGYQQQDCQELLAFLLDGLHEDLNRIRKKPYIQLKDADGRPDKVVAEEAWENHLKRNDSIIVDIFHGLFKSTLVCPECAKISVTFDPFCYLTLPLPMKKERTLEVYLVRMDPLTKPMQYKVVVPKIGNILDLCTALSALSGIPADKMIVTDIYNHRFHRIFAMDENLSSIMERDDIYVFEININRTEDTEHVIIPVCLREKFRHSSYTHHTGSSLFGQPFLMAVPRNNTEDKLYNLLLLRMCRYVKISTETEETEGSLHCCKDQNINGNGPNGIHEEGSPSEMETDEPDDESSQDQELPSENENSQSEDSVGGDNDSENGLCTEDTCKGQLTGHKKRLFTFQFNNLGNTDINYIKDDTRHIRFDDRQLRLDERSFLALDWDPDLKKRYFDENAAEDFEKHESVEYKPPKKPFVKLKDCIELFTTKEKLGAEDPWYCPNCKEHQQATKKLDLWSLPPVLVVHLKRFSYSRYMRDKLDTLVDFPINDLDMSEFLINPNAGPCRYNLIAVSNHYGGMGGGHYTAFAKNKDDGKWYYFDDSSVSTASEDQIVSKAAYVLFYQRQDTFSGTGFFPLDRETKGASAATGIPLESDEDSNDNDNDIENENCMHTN
# Outline: as §1
# [10] = target: USP16 (UniProt Q9Y5T5)
# USP16, sequence (Q9Y5T5 whole entry, looked up): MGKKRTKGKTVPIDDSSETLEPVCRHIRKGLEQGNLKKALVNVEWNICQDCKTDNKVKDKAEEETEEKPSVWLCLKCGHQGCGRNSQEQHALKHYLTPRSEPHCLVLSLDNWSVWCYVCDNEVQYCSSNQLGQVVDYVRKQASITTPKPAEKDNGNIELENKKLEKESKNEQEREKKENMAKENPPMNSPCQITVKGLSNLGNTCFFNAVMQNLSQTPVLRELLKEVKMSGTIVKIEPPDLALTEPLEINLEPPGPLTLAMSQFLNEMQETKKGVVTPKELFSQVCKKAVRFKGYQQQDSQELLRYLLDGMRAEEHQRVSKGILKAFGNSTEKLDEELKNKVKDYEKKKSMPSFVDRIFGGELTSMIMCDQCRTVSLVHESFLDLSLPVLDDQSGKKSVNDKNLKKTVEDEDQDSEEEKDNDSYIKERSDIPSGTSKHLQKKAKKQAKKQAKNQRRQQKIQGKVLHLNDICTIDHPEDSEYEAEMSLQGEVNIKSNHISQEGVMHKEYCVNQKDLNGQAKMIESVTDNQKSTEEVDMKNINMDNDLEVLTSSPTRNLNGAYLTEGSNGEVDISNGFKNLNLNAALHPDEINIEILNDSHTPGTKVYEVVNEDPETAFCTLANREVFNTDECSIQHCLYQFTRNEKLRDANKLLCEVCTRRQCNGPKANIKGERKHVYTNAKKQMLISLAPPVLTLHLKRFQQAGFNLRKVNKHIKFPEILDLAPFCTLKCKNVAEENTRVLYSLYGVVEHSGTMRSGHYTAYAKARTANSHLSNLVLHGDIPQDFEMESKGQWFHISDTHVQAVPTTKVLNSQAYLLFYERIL
# Outline: as §1
smiles,measurement,setting,value
Cc1ccc(CN(CCO)C(=O)CCl)cc1,log2 ratio of Biotin-Ahx-Ub-VS probe labelling,[1],-0.389
same,log2 ratio of Biotin-Ahx-Ub-VS probe labelling,[2],-1.14 (active)
same,log2 ratio of Biotin-Ahx-Ub-VS probe labelling,[3],0.0652
same,log2 ratio of Biotin-Ahx-Ub-VS probe labelling,[4],-0.47
same,log2 ratio of Biotin-Ahx-Ub-VS probe labelling,[5],-1.56 (active)
same,log2 ratio of Biotin-Ahx-Ub-VS probe labelling,[6],0.0861
same,log2 ratio of Biotin-Ahx-Ub-VS probe labelling,[7],-0.52
same,log2 ratio of Biotin-Ahx-Ub-VS probe labelling,[8],-0.0725
same,log2 ratio of Biotin-Ahx-Ub-VS probe labelling,[9],-0.384
same,log2 ratio of Biotin-Ahx-Ub-VS probe labelling,[10],0.361
